Experiments:
Experiment in all cases: PBM binding z-score (relative to random genomic background probes); higher = stronger binding; sequences stand for … in GC…GCGATTGACAGCGTAGAATGAAGG
[1] = test system: FXR:RXRa (NR concentration 270 nM, RXRa partner concentration 90 nM)
Outline: (§1)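 For binding z-scores, the reference was random background probes on custom Agilent 4×180K protein-binding microarrays. These arrays were incubated 1 h with ligand-free nuclear receptor dimers in PBS pH 7.4, 2% milk, 0.02% Triton X-100, 1 mM DTT, 0.2 mg/mL BSA and 0.4 mg/ml salmon testes DNA. Fluorescence was scanned after antibody detection of each partner (one per run) and regression-normalized.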

[2] = test system: LXRa:RXRa (NR concentration 270 nM, RXRa partner concentration 90 nM)
Outline: as §1

[3] = test system: LXRa homodimer (NR concentration 270 nM)
Outline: as §1

[4] = test system: LXRb:RXRa (NR concentration 270 nM, RXRa partner concentration 90 nM)
Outline: as §1

[5] = test system: LXRb homodimer (NR concentration 270 nM)
Outline: as §1

[6] = test system: PPARa:RXRa (NR concentration 270 nM, RXRa partner concentration 90 nM)
Outline: as §1

[7] = test system: PPARg:RXRa (NR concentration 180 nM, RXRa partner concentration 90 nM)
Outline: as §1

[8] = test system: PPARg:RXRa 270nM:90nM, anti-RXR (NR concentration 270 nM, RXRa partner concentration 90 nM)
Outline: as §1

[9] = test system: PPARg:RXRa 30nM:10nM, anti-RXR (NR concentration 30 nM, RXRa partner concentration 10 nM)
Outline: as §1

[10] = test system: PPARg:RXRa 90nM:30nM, anti-RXR (NR concentration 90 nM, RXRa partner concentration 30 nM)
Outline: as §1

Sequence | PBM binding z-score [1] | PBM binding z-score [2] | PBM binding z-score [3] | PBM binding z-score [4] | PBM binding z-score [5] | PBM binding z-score [6] | PBM binding z-score [7] | PBM binding z-score [8] | PBM binding z-score [9] | PBM binding z-score [10]
GCAGCTAGGTCAGGTTGGTCAGCTAACGGGTACG | 1.03 | 0.422 | -0.282 | -0.023 | -0.983 | 1.2 | 0.443 | 0.714 | -0.586 | -0.0508
CTCGAAAGGGCGGTTGAGGTGAGTATACGGATAA | 1.23 | -0.197 | -0.251 | -0.253 | -0.452 | 0.0374 | 0.00915 | -0.518 | -0.508 | -0.301
TCTCGGAGGACGCGAAGGTCAGAGCTTTCCAGAG | 0.524 | 0.815 | -0.319 | 0.715 | -1.33 | 1.69 | -0.182 | 1.06 | 1.62 | 1.21
CCTAGTTGGTCAAGGTCATACACGCTATAGGTAC | 4.77 | 4.27 | 2.86 | 3.52 | 0.89 | 3.97 | 2.79 | 3.21 | 1.22 | 2.74
CCTTGCGGGTCACTCCAGGTTATAGCATCGGAGT | 4.22 | 7.4 | 1.24 | 4.85 | -0.435 | 4.25 | 4.41 | 4.41 | 1.34 | 3.35
GCTGCTAGGTCAACTGATGGACAGCTAAAGCTCG | 3.98 | 2.38 | -0.308 | 1.66 | 0.0379 | 3.46 | 2.8 | 2.99 | 0.269 | 1.92
AGTCAAAGTACACTAGGTAACGTAAGATTCAGCT | -0.108 | -0.26 | -0.164 | -0.273 | 0.0714 | 0.196 | 1.13 | 0.666 | 0.149 | 0.295
CAAACTAGGTCAAAGGTTAAAGTCGAGCCAACCA | 7.41 | 5.99 | 2.37 | 5.56 | 1.22 | 7.61 | 13.6 | 11.3 | 13 | 13.7
CCTATTAGTTGACCATAAGGGCAACCAAAGCTCG | 1.06 | 0.507 | 0.675 | 0.965 | 0.552 | 0.948 | 0.604 | 0.461 | 0.262 | 0.51
TCTCGTAGATCAAAGGTTAAGAAAGCCGAAGCCT | 1.56 | 1.85 | -0.119 | 1.9 | -0.471 | 3.46 | 4.19 | 5.74 | 4.84 | 6
CGTCCAAGGTCACAGGTCAGTGAAGAGATGACGG | 7.44 | 5.62 | 1.31 | 4.1 | 0.374 | 6.12 | 7.73 | 6.93 | 3.6 | 5.82
GCTGCTAGGTCAGGTTGGTAAGCTAACGGGTACG | 1.13 | 0.523 | -0.37 | 0.0783 | -0.406 | 1.51 | 0.427 | 0.848 | -0.218 | 0.338
CGTCAAAGTTCAACGAAGGTAACGTAAAGCACGC | 5.82 | 5.6 | 2.79 | 3.6 | 1.02 | 4.68 | 4.43 | 4.94 | 2.06 | 4.07
CCTAGTGGGCCACGAAAGGTCATTGATTCAGTGA | 3.59 | 5.34 | 4.51 | 4.3 | 0.26 | 4.7 | 4.51 | 4.88 | 2.04 | 4.15
TCTAGTTGGTCAAAGGTCACACACTCGAAATGCG | 6.09 | 5.91 | 4 | 5.53 | 1.76 | 6.56 | 11.6 | 10 | 10.4 | 12.2
CAAACTAGGTCACCGGACGGTCAAAGTCCGCATG | 4.83 | 4.33 | 1.97 | 3.09 | 0.428 | 5.37 | 9.09 | 7.27 | 5.34 | 6.89
CCTACTGGGCCATTCACAGGTCATTGATCATATG | 0.864 | 2.27 | 4.05 | 2.21 | -0.0927 | 2.62 | 1.27 | 2.04 | 0.468 | 1.3
GTACCAAGGTGAATATGTCGTTGATGAGTAGGCG | 0.455 | 0.146 | -0.0291 | -0.0194 | -0.329 | 0.873 | 0.753 | 0.42 | 0.0719 | 0.185
AGAATGAGGTTATTAAGATAAGGGAATTGCGGTC | 1.33 | 1.59 | -0.0371 | 1.08 | -0.0386 | 2.64 | 1.47 | 1.65 | 0.732 | 0.962
AGAATGAGGTTATACGTAGAGCAGGGAAGAAAGT | 2.07 | 1.8 | -0.116 | 1.59 | 0.336 | 2.98 | 1.76 | 2.08 | 0.738 | 1.52
TAGCCCAGGTCAGATCGGGCCAGTATACGCTATA | 2.34 | 1.3 | -0.26 | 0.735 | -0.412 | 1.86 | 0.632 | 0.728 | -0.392 | -0.038
GGAACGAGGGTATTCGAGTTGATAGCATGGCGAT | 0.27 | 2.1 | -0.446 | -0.313 | -1.2 | -0.309 | 0.371 | -0.244 | -0.476 | -0.646
AGAATGAGGGCACGCTGAGTTGATAGCAGAGTAG | 1.27 | 1.11 | -0.448 | 0.487 | -0.735 | 2.7 | 2.69 | 2.62 | 0.921 | 1.87
ACTAGCGGGCCAAGGGTCACTCAAGATTAGTCCG | 1.99 | 2.61 | 0.192 | 2.86 | -0.58 | 4.26 | 7.39 | 7.39 | 6.2 | 8.29

Sequence | PBM binding z-score [1] | PBM binding z-score [2] | PBM binding z-score [3] | PBM binding z-score [4] | PBM binding z-score [5] | PBM binding z-score [6] | PBM binding z-score [7] | PBM binding z-score [8] | PBM binding z-score [9] | PBM binding z-score [10]
ACTATTAGTTGACTTAGGGCACCCGATACGACGC | -0.0668 | -0.208 | 0.0685 | -0.198 | 0.757 | -0.213 | 0.894 | 0.204 | 0.268 | 0.525
ACTATTAGTTGACTTATGGCAACCGATACGACGC | 0.061 | 0.293 | 0.179 | 0.682 | 0.995 | 0.117 | 1.04 | 0.488 | 0.748 | 0.352
TCTAGTAGGTTAGTCGGGGCATTCAGCCAACATA | 0.874 | 0.731 | 0.367 | 1.54 | 0.412 | 1.9 | 0.856 | 2.5 | 2.88 | 2.8
AGTCAAAGTTCAGGACGGGGTAACGTAAAGCACG | 4.41 | 4.06 | 1.34 | 2.69 | 1.48 | 3.58 | 4.9 | 5.07 | 2.19 | 4.12
ACTATTAGTTGACTTAGGGCAATCGATACGACGC | 0.199 | 0.203 | 0.0491 | 0.176 | 0.464 | -0.0585 | 0.814 | 0.195 | 0.373 | 0.365
ATATGTAGGTTATCAGGTCATTCAGTTTGCGCAT | 3.19 | 3.57 | 4.4 | 2.93 | 1.68 | 4.62 | 7.23 | 5.99 | 4.05 | 5.54
GCTATTAGTTGAAAGTGCAACCGAATGATTCTCG | 0.0358 | 0.479 | 0.0569 | 0.177 | 0.0186 | 1.33 | 1.28 | 2.92 | 1.24 | 2.72
CTCGATAGGTCGGTTGAGGTGAGTATACGGATAA | 0.692 | 0.287 | -0.389 | 0.0394 | -0.451 | 0.659 | -0.0443 | -0.187 | -0.208 | -0.177
ATCGAAAGGTCGACGATGTGAGTATACACCGTTT | 3.67 | 3.02 | -0.0144 | 2.55 | 0.246 | 4.4 | 2.46 | 2.71 | 0.896 | 1.84
GCTCGCAGGCCATTTGGGTCACTCAATGACGGGC | 0.079 | 0.0243 | -0.668 | 0.0952 | -1.06 | 1.29 | 0.381 | 0.415 | -0.625 | -0.441
CCGAGTAGGTTATGCGGCATTCAGGCAACGGTGA | -0.091 | 0.00702 | -0.177 | -0.0522 | -0.569 | 0.802 | 0.774 | 1.06 | -0.439 | 0.685
TCTGCTAGATCAACGATGGTCAGCTAATCTGCTA | -1.43 | -0.641 | -1.29 | -0.993 | -1.05 | -0.231 | -0.175 | 0.492 | 1.39 | 1.14
ATAATGAGGTTACCAAAGATCAGGGAAACGCTTG | 1.8 | 6.12 | 0.166 | 3.15 | 0.596 | 3.37 | 3.17 | 3 | 1.2 | 2.35
AGTCAAAGTTCATCTAGGTAGCGTAAGATATGCT | 6.22 | 6.03 | 4.76 | 3.76 | 1.66 | 4.61 | 6.29 | 6.38 | 3.49 | 5.38
GCTGCTAGGTCAGGTTGGCCAGCTAACGGGTACG | 1.01 | 0.472 | -0.875 | 0.118 | -0.715 | 1.32 | 0.322 | 0.756 | -0.322 | 0.219
ATCTCTAGGTAAAAGTTCAGTGACTCCCGAGGAT | 1.09 | 2.16 | 1.64 | 1.38 | 0.749 | 4.12 | 8.08 | 8.15 | 8.38 | 8.98
TCATATAGGTAATACAGATGAAAGTCGGCATCTA | 0.463 | 0.531 | 0.032 | 0.521 | 0.268 | 1.08 | 1.47 | 1.93 | 4.02 | 2.97
TCTTGTAGATCAAAGGTGAAGAAAGCCGAAGCCT | 0.848 | 1.05 | -0.533 | 0.994 | -0.372 | 4.04 | 7.41 | 7.96 | 7.36 | 9.05
ATACCAAGGTGATCGTGAGGTCGTTGACACTAAC | 2.81 | 1.92 | 0.798 | 1.38 | -0.392 | 1.59 | 0.583 | 0.586 | 0.0332 | 0.0166
TAGCCTAGGTCATTCGGGCCAGTATAGTGTCGGC | 4.65 | 3.71 | 1.53 | 2.35 | 0.458 | 3.55 | 1.61 | 2.21 | -0.0237 | 1.26
GCTAACAGGCCATTTGGGTCACTCAATGACGGGC | 0.418 | 0.268 | -0.00824 | 0.389 | -0.169 | 1.73 | 0.912 | 0.349 | -0.624 | -0.263
GGAACGAGGGCATTCGAGTTGATAGGATGGCGAT | 1.38 | 1.66 | -0.255 | -0.172 | -0.504 | 1.12 | 1.01 | 0.531 | -0.182 | -0.00549
CTACCAAGGTGAACAAGGTTGTTGATTACTATTC | 0.708 | 0.561 | -0.172 | 1.36 | -0.417 | 1.53 | 0.7 | 0.746 | -0.199 | 0.615
AGAACGAGGGCACGCCGAGTTGATAGCAGAGTAG | 0.906 | 0.551 | -0.503 | 0.0965 | -0.66 | 2.36 | 2.1 | 1.92 | 0.0797 | 0.871

Source: the supplement of paper PMC6555819
